Compounds without any hit were thinned out: in the full panel of roughly 83,000, 20% have a hit.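 Cells were grown in 96-well plates and exposed to the test compound at a single concentration for 48 hours; results are reported as percent growth, with values below 10 considered active.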 Calls of active or inactive are those of the source.
Experiments:
Assay in all cases: NCI-60 one-dose screen, 48 h (100 = growth as untreated, 0 = no growth, -100 = all killed)
Details in all cases: 10 µM unless noted
[1] = test system: RPMI-8226 leukemia
[2] = test system: OVCAR-8 ovarian
[3] = test system: OVCAR-5 ovarian
[4] = test system: OVCAR-4 ovarian
[5] = test system: IGROV1 ovarian
[6] = test system: OVCAR-3 ovarian
[7] = test system: HS 578T breast
[8] = test system: NCI/ADR-RES ovarian
[9] = test system: T-47D breast
[10] = test system: SK-OV-3 ovarian

Measured: growth

COc1cc(/C=C2\CCC/C(=C\c3cc(CN4CCOCC4)c(O)c(OC)c3)C2=O)cc(CN2CCOCC2)c1O
inactive: [1] 19.9% | [2] 19% | [3] 34% | [4] 36.1% | [5] 50.7% | [6] 19.4% | [7] 55.1% | [8] 23.3% | [9] 63.3%

Cc1sc2ncn(CC(=O)Nc3ccc(S(N)(=O)=O)cc3)c(=O)c2c1C
inactive: [1] 106% | [2] 96.5% | [3] 99.2% | [4] 108% | [5] 102% | [6] 108% | [7] 95.8% | [8] 105% | [9] 96.5%

Cc1ccc(NC2=CC(=O)C(=O)c3ccccc32)c(C)c1
active: [6] -15.6%
inactive: [1] 56.7% | [2] 27.9% | [3] 80.3% | [4] 48.1% | [5] 35.6% | [7] 79.5% | [8] 15.6% | [9] 22.9%

COc1ccc(C2Nc3nc(OC)n(C)c(=O)c3N=C3c4ccccc4C(=O)C32)cc1 (stereo unspecified)
inactive: [1] 92.1% | [2] 103% | [3] 103% | [4] 88.5% | [10] 109% | [6] 94.6% | [7] 100% | [8] 97.6% | [9] 101%

COC(=O)/C(=C\c1c(-c2ccccc2)[nH]c2ccccc12)S(C)(=O)=O
active: [1] -14.8% | [6] -46% | [7] -9.62% | [8] -13%
inactive: [2] 36.7% | [3] 83.5% | [4] 63.9% | [10] 39.8% | [9] 27%

O=C1c2cc(I)ccc2Oc2cc([N+](=O)[O-])ccc2N1c1ccc(Cl)cc1F
inactive: [1] 87.4% | [2] 91% | [3] 90.5% | [4] 79.4% | [10] 96.1% | [7] 88.6% | [8] 89.7% | [9] 82.5%

COc1cccc(/C(C#N)=C/c2nc3c(N4CCOCC4)nc(Cl)nc3n2C)c1
inactive: [8] 25.9%
active: [1] -23.5% | [2] 9.5% | [3] -37.6% | [4] -65.9% | [5] -29.8% | [6] -78.7% | [7] -7.18% | [9] -44.5%

O=c1cc(-c2ccccc2)oc2cc(OCc3cn(Cc4ccc(F)cc4)nn3)cc(OCc3cn(Cc4ccc(F)cc4)nn3)c12
inactive: [1] 45.6% | [2] 12.7% | [3] 55.1% | [5] 43.5% | [6] 21.2% | [7] 20.9% | [8] 70.4% | [9] 40.6%
active: [4] -9.56%

COc1ccc(Cn2cc(Cn3c(=O)c(-c4nc5ccccc5[nH]4)cc4ccccc43)nn2)c(OC)c1OC
active: [4] 0.605% | [6] -32.5% | [7] -9.86% | [8] -2.32%
inactive: [1] 16.1% | [2] 23.9% | [3] 19.1% | [5] 27% | [9] 29.7%

CC(C)CCNCC(O)Cn1c2ccccc2c2ccccc21 (stereo unspecified)
active: [1] -24% | [2] 6.95% | [6] -36.2%
inactive: [3] 41.3% | [4] 21.8% | [10] 28.5% | [7] 24.3% | [8] 20% | [9] 12.2%

Cc1ccc2c(n1)C(=O)C(Oc1ccc(Br)cc1)=CC2=O
inactive: [1] 78.7% | [2] 92.3% | [3] 114% | [4] 94.5% | [5] 104% | [6] 84.2% | [7] 100% | [8] 95.8% | [9] 59.2%

Cc1ccc2sc3c(NCCCNCCO)nc4ccccc4c3c(=O)c2c1
active: [1] -16.5% | [9] -39.5%
inactive: [2] 22.4% | [3] 90.7% | [4] 60.4% | [5] 48.8% | [6] 26.6% | [7] 44.2% | [8] 72.6%

O=C(Cn1cc(COc2ncnc3c2cnn3-c2ccccc2)nn1)Nc1ccccn1
inactive: [1] 84.4% | [2] 92.5% | [3] 93.7% | [4] 92.7% | [5] 95.4% | [6] 100% | [7] 88.3% | [8] 91.5% | [9] 80.9%

O=C(/C=C/c1ccc(F)cc1)c1ccc(Nc2nc(NCCO)nc(Nc3ccc(Cl)cc3)n2)cc1
inactive: [2] 78.4% | [3] 96.8% | [4] 78.6% | [5] 96.4% | [6] 77% | [7] 86.8% | [8] 87.2% | [9] 41.5%
active: [1] 1.78%

COC(=O)c1ccc(NC(=O)CSc2nc3ccccc3c(=O)n2-c2ccccc2)cc1
inactive: [1] 89.4% | [2] 101% | [3] 94.7% | [4] 90.6% | [5] 90.9% | [6] 92.6% | [7] 101% | [8] 104% | [9] 92.1%

O=C(/C=C/c1ccc(Cl)cc1)c1ccc(Nc2nc(NCCO)nc(Nc3ccc(Cl)cc3)n2)cc1
inactive: [2] 70.8% | [3] 94.3% | [4] 52.8% | [5] 80.1% | [6] 63.2% | [7] 77.2% | [8] 84.6% | [9] 36.1%
active: [1] -3.49%

O=C(c1nc2ccccc2[nH]1)C1[C@@H](c2cccc(O)c2)C2CC3CCCCC3N2[C@@]12C(=O)Nc1cc(Cl)ccc12 (stereo partly specified)
inactive: [2] 52.5% | [3] 69.3% | [4] 34.4% | [5] 38.8% | [6] 42.5% | [7] 57.1% | [8] 85.2% | [9] 34.3%
active: [1] 4.43%

COc1ccc(/C=C/C(=O)c2ccc(Nc3nc(NCCO)nc(Nc4ccc(Cl)cc4)n3)cc2)cc1
active: [1] 8.06%
inactive: [2] 71.8% | [3] 95.7% | [4] 62.6% | [5] 98% | [6] 73.1% | [7] 87.5% | [8] 83.2% | [9] 38%

CNCCNc1nc2ccccc2c2c(=O)c3cccc(C)c3sc12
active: [1] -30.5%
inactive: [2] 37.4% | [3] 55.3% | [4] 29.4% | [5] 18.1% | [6] 47.7% | [7] 61.6% | [8] 44.6% | [9] 49.3%

Cc1ccc(C2CC(c3ccc(Nc4nc(NCCO)nc(Nc5ccc(Cl)cc5)n4)cc3)=NN2c2cc(Cl)cc(Cl)c2)cc1 (stereo unspecified)
inactive: [1] 101% | [2] 97.4% | [3] 94.2% | [4] 102% | [5] 87.8% | [6] 102% | [7] 68.3% | [8] 105% | [9] 94.5%

COC(=O)c1c2c(c(C)[n+]([O-])c1C)C(=O)C(NCc1ccc(F)c(F)c1)=CC2=O
active: [2] 4.63% | [4] -93.4% | [5] 0.321% | [6] -19% | [8] -6.62%
inactive: [1] 29.9% | [3] 41.4% | [7] 80.2% | [9] 10.9%

CCCCN1CCN(c2ccc3nc(-c4ccc5nc(-c6ccc(C(F)(F)F)cc6)[nH]c5c4)[nH]c3c2)CC1
inactive: [8] 54.8%
active: [1] -35.3% | [2] -40.5% | [3] -89.2% | [4] -84.2% | [5] -82.3% | [6] -96.7% | [7] -64.3% | [9] -37.3%

O=C1CCC(N2C(=O)c3cccc(NCCCCCCOc4ccc(Nc5nccc(Nc6ccccc6)n5)cc4)c3C2=O)C(=O)N1 (stereo unspecified)
inactive: [1] 38.5% | [2] 77.8% | [3] 109% | [4] 64.6% | [5] 72.5% | [6] 78.8% | [7] 98.2% | [8] 79.2% | [9] 39.5%

Fc1ccc(Oc2ccc(Nc3ncnc4onc(-c5ccccc5)c34)cc2)cc1
inactive: [1] 113% | [2] 95.5% | [3] 101% | [4] 102% | [5] 87.6% | [6] 109% | [7] 96.6% | [8] 101% | [9] 94.5%

O=Cc1c(OCc2cnnn2CC(=O)Nc2ccc(Cl)cc2)ccc2ccccc12
inactive: [1] 105% | [2] 99.2% | [3] 94.8% | [4] 100% | [5] 96% | [6] 103% | [7] 101% | [8] 102% | [9] 104%

O=c1c2cc(F)ccc2sc2c(NCCN3CCCC3)nc3ccccc3c12
inactive: [1] 33.9% | [2] 63% | [3] 72.1% | [4] 54.2% | [5] 61.7% | [6] 48.8% | [7] 56.8% | [8] 66.4% | [9] 61.9%

CNCCNc1nc2ccccc2c2c(=O)c3cc(F)ccc3sc12
active: [1] -3.62% | [9] -13.4%
inactive: [2] 17.3% | [3] 86.4% | [4] 49.1% | [5] 37.6% | [6] 40.4% | [7] 56.9% | [8] 62.4%

COC(=O)[C@H](NC(=O)C1(C)CCC[C@]2(C)[C@H]3C[C@H]4C(C(C)C)=C[C@]3(CC[C@@H]12)[C@@H]1C(=O)CCC(=O)[C@@H]14)C(C)C (stereo partly specified)
inactive: [1] 103% | [2] 101% | [3] 98.7% | [4] 94.5% | [5] 91.9% | [6] 109% | [7] 92.9% | [8] 96.1% | [9] 94.2%

From PubChem BioAssay (NCI)
